Gal4-VP16 FLuc – VP16 counterscreen qHTS for inhibitors of ROR gamma transcriptional activity | Drosophila S2 Gal4-VP16 UAS-luciferase, luminescence, 20 h | Potency, µM (top dose mostly 53.6 µM), usual class: inhibitors | 3.5% of 310,000 active;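 note: Gal4-VP16 expression switched on by copper sulfate through the metallothionein promoter; nearly all actives have a fitted effect of over 50% in size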
TGFb SMAD3 inh – qHTS for Inhibitors of TGF-b; HepG2 CAGA-GFP TGF-b/SMAD3 reporter, GFP fluorescence, 18 h; TGF-beta stimulated, 500 pg/mL final; Potency, µM (top dose mostly 46.1 µM), actives largely listed as inhibitors; 1.2% of 410,000 active; AID 588855, 2011; note: nearly all actives have a fitted effect of over 65% in size
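First, reporter cells (HEPG2 CAGA-GFP) rested 2 h at 37 degrees C. Next, compounds were pinned in and TGF-beta added to 500 pg/mL final. After 18 h, GFP was imaged per cell and summed per well.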
HepG2 viability – qHTS for Inhibitors of TGF-b: Cytotox Counterscreen; 0.76% of 410,000 active; HepG2 CAGA-GFP viability, ATP luminescence, 18 h; Potency, µM (doses to about 46.1 µM), usual class: cytotoxic
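CellTiter-Glo luminescence gave cytotoxicity after 18 hours at 37 degrees C. The cells were HepG2 CAGA-GFP in 1% FBS DMEM, stimulated with 500 pg/mL TGF-beta after compound addition. %Activity was normalised to no-cell wells (complete cell-killing) and DMSO (no toxicity), and curves were fitted and classified.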
RORg inh – qHTS for inhibitors of ROR gamma transcriptional activity; AID 2551, 2010; 5.4% of 310,000 active; Potency, µM (highest dose often 53.6 µM), actives largely listed as inhibitors; Drosophila S2 Gal4-RORgamma UAS-luciferase reporter, 20 h; note: nearly all actives have a fitted effect of over 60% in size
Target sequence (P51450 whole entry, looked up, the tested form may be a part): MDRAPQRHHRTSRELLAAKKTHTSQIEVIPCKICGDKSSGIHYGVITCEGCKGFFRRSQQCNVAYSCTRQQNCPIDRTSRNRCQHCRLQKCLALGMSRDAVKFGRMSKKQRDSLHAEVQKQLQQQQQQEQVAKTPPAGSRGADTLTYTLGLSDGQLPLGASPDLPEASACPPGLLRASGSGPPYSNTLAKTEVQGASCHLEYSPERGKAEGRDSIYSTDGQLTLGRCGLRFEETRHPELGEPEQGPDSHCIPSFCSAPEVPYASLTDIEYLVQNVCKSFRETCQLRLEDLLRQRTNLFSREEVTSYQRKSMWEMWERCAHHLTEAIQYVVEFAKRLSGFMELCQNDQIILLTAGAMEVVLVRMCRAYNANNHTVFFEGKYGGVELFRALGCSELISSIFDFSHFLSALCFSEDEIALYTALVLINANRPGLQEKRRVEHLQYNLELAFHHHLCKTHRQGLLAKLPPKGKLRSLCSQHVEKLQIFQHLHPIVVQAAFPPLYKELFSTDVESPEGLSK
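Luminescence from a UAS-regulated Photinus luciferase reporter in stably transfected Drosophila Schneider cells is measured; decreased signal marks ROR gamma inhibition. Fusion expression is induced by 700 uM copper sulfate for 20 hr.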
ATXN2 expr inh – Primary qHTS for Inhibitors of ATXN expression; Potency, µM (series often up to 57 µM), usual class: inhibitors; 0.72% of 360,000 active; HEK-293 ATXN2-luciferase reporter, luminescence, 24 h; note: nearly all actives have a fitted effect of over 55% in size
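qHTS (up to 57 uM final) was run with 24 h compound exposure of reporter cells at 37 °C. Each well was multiplexed: SteadyGlo luminescence measured ATXN2-luciferase expression after a fluorogenic Gly-Phe-AFC viability readout (25 uM final).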
S2 tox – Viability Counterscreen for Primary qHTS for Inhibitors of ATXN expression | AID 651635, 2014 | 0.49% of 400,000 active | S2 cells (HEK-293 line with an ATXN2-luciferase reporter) viability, CellTiter-Fluor protease fluorescence, 24 h | Potency, µM (titrated, usually from 56.7 µM), most hits filed as cytotoxic; note: nearly all actives have a fitted effect of over 40% in size
Of the large screens only hits and unclear results are named; the others gave an inactive call. Rows were chosen to be rich in hits. Some 6.3% of all compounds tested hit in one or more screens of this group. Calls come from the whole dose curve; as a rule, active = well fitted curve in the direction sought with a large enough effect; inconclusive = small, poorly fitted or top-dose-only effect, or another doubt; inactive = no such curve, though single readings can be large; an effect the other way counts as inactive or inconclusive.

COc1cc(/C=C2/C(=N)N3C=CSC3=NC2=O)ccc1OCCCOc1ccccc1C	Gal4-VP16 FLuc 2.82µM, TGFb SMAD3 inh inconclusive, RORg inh 4.47µM
CCC(COC)NC(=O)c1cnn(-c2ncc3c(n2)-c2ccccc2CC3)c1C (stereo not drawn)	none (no result: Gal4-VP16 FLuc, TGFb SMAD3 inh, HepG2 viability, RORg inh, ATXN2 expr inh)
Cc1ccc(-c2csc3nc[nH]c(=S)c23)cc1C	Gal4-VP16 FLuc inconclusive, RORg inh 0.45µM
Clc1ccc2c(N3CCN(CCCN4CCN(c5ccnc6cc(Cl)ccc56)CC4)CC3)ccnc2c1	none (no result: Gal4-VP16 FLuc, TGFb SMAD3 inh, HepG2 viability, RORg inh, S2 tox)
C=CCn1c(SCC(=O)N(CC)C2CCS(=O)(=O)C2)nc2cc(C(=O)O)ccc2c1=O (stereo not drawn)	none (no result: Gal4-VP16 FLuc, RORg inh, ATXN2 expr inh)
N#C/C(=C\c1ccc(O)c([N+](=O)[O-])c1)c1nc2ccccc2s1	Gal4-VP16 FLuc inconclusive, TGFb SMAD3 inh 13µM, S2 tox inconclusive
CC(=O)N[C@@H](C)c1nc2ccccc2n1CCCN1CCN(c2nc(-c3ccc(C)cc3)cs2)CC1	TGFb SMAD3 inh 8.91µM, RORg inh inconclusive, ATXN2 expr inh inconclusive, S2 tox inconclusive
O=Cc1cn(-c2ccccc2)nc1-c1ccc(F)cc1	none (no result: ATXN2 expr inh)
O=C(CSc1nc2c(oc3ccccc32)c(=O)[nH]1)Nc1cccc(Cl)c1	TGFb SMAD3 inh 11µM, S2 tox inconclusive (no result: Gal4-VP16 FLuc, RORg inh)
O=C(N/N=C/c1cccs1)c1cc(-c2ccc(Cl)s2)[nH]n1	Gal4-VP16 FLuc 7.9µM, TGFb SMAD3 inh inconclusive, RORg inh 10µM
CC(=O)c1cccc(NC(=O)N2CCCCCC2)c1	none
Cc1ccccc1CCNC(=O)c1ccc2c(c1)c(C)c(C)n2Cc1ccccc1	none (no result: Gal4-VP16 FLuc, RORg inh, ATXN2 expr inh, S2 tox)
Cc1cc2n(n1)SC(Nc1ccc(F)c(Cl)c1)N2 (stereo not drawn)	Gal4-VP16 FLuc 1.1µM, TGFb SMAD3 inh inconclusive, RORg inh 0.63µM
CC1Cc2ccccc2N1S(=O)(=O)c1cccc(C(=O)NCc2ccccn2)c1 (stereo not drawn)	TGFb SMAD3 inh inconclusive, HepG2 viability 20µM (no result: Gal4-VP16 FLuc, RORg inh, ATXN2 expr inh)
COc1ccc(-n2c(COc3ccccc3)nnc2SCC(N)=O)cc1	none
COc1ccc(OC)c(C2CC(c3ccccc3)=NN2C(=S)Nc2ccccc2)c1 (stereo not drawn)	none
COc1cc(C)c(NC(=S)Nc2ccc(C)c(Cl)c2)cc1OC	Gal4-VP16 FLuc inconclusive, RORg inh 11µM
COC(CNC(=O)c1c[nH]c2ccc(S(=O)(=O)N3CCOCC3)cc2c1=O)OC	none
Nc1ccc(C(=O)OCCCc2nc3ccccc3[nH]2)cc1	HepG2 viability 10µM
Cc1cc(C)n(-c2nc(SCC(=O)O)c3c4c(sc3n2)CCCC4)n1	RORg inh inconclusive (no result: TGFb SMAD3 inh, HepG2 viability, ATXN2 expr inh, S2 tox)
O=C(CCc1nc2ccccc2s1)N1CCOc2ccc(CN3CCc4sccc4C3)cc2C1	none (no result: Gal4-VP16 FLuc, TGFb SMAD3 inh, HepG2 viability, RORg inh, ATXN2 expr inh)
Oc1cc2cc(-c3csc(-c4ccc(F)cc4)n3)ccc2[nH]1	none (no result: Gal4-VP16 FLuc, RORg inh, ATXN2 expr inh, S2 tox)
O=C(Cc1ccccc1)NCc1ccc2c(c1)OCO2	none
CN(CC1CCCN(CCc2cccc(C(F)(F)F)c2)C1)C(=O)c1cc2ccccc2o1 (stereo not drawn)	TGFb SMAD3 inh 12.6µM, S2 tox inconclusive (no result: ATXN2 expr inh)
C[C@@H]1CN([C@H](C)CO)C(=O)CCCn2nncc2CO[C@H]1CN(C)Cc1ccc2c(c1)OCCO2	none (no result: Gal4-VP16 FLuc, RORg inh)
CCOC(=O)c1cccc(NC(=O)c2ccc3nc(Cc4ccccc4)oc3c2)c1	ATXN2 expr inh inconclusive, S2 tox 0.79µM (no result: Gal4-VP16 FLuc, RORg inh)
COC(=O)c1ccc(C)c(NC(=S)NCc2ccc(Cl)cc2)c1	Gal4-VP16 FLuc 14µM, RORg inh 8.9µM
O=C(CNCc1ccc(F)cc1)Nc1cc(S(=O)(=O)N2CCOCC2)ccc1Cl	none (no result: Gal4-VP16 FLuc, RORg inh)
CCc1cnc(Nc2nc(C(N)Cc3ccc(Cl)cc3)cs2)nc1 (stereo not drawn)	TGFb SMAD3 inh inconclusive, ATXN2 expr inh inconclusive (no result: Gal4-VP16 FLuc, RORg inh, S2 tox)
CCCc1ccc(OC(=O)c2sc3ncn(Cc4cccc(F)c4)c(=O)c3c2C)cc1	none (no result: Gal4-VP16 FLuc, RORg inh)
O=C(Nc1ccccc1Cl)c1ccc([N+](=O)[O-])o1	Gal4-VP16 FLuc 15.8µM, TGFb SMAD3 inh inconclusive, RORg inh 10µM
COc1cccc(/C=N/NC(=O)CSc2cccc3cccnc23)c1	Gal4-VP16 FLuc inconclusive, TGFb SMAD3 inh inconclusive, RORg inh 8.9µM, ATXN2 expr inh inconclusive, S2 tox inconclusive
COc1ccc(NC(=O)c2cc(S(=O)(=O)N3CCCCCC3)cn2C)cc1Cl	none (no result: Gal4-VP16 FLuc, RORg inh)
CCOC(=O)/C(=C\c1ccc(OC(F)F)cc1)C1=Nn2c(nnc2-c2ccc(Cl)cc2)SC1	Gal4-VP16 FLuc 5.6µM, TGFb SMAD3 inh 4µM, HepG2 viability 2.5µM, RORg inh 6.3µM, ATXN2 expr inh inconclusive, S2 tox inconclusive
CC(=O)c1cccc(N/C=C\C(=O)c2ccc(C)cc2)c1	Gal4-VP16 FLuc 8.9µM, RORg inh 2.2µM
COc1ccc2[nH]c3c(=O)n(/N=C/[C@H]4C(C)C=C(C)CC4C)c(=O)[nH]c3c2c1 (stereo partly drawn)	TGFb SMAD3 inh 5.01µM, HepG2 viability 7.08µM, ATXN2 expr inh inconclusive, S2 tox 12.6µM
Cc1n[nH]c(=S)n1-c1ccc(Cl)cc1	RORg inh inconclusive
CCC(CC)C(=O)NC1CC(=O)N(c2ccc3c(c2)OCCO3)C1 (stereo not drawn)	none (no result: Gal4-VP16 FLuc, RORg inh)
S=C(NCc1ccco1)N1CCN(c2nc(-c3ccccc3)cs2)CC1	none
O=C(N/N=C/c1cc([N+](=O)[O-])ccc1O)C1CCCCC1	Gal4-VP16 FLuc 2.51µM, RORg inh 0.501µM, ATXN2 expr inh inconclusive
O=c1c2cc(Br)ccc2[nH]c(=S)n1Cc1ccccn1	Gal4-VP16 FLuc inconclusive, RORg inh 2.8µM

Compound activity deposited in PubChem BioAssay by National Center for Advancing Translational Sciences (NCATS).
